In all, about 370,000 compounds went through this assay and about 3,100 (0.84%) were called active. This is one part of a sample in which actives are shown more often than they occur. Rule as the data show it: active = inhibition above about 9.5%; inactive = the rest.
biological target: 1-phosphatidylinositol 4,5-bisphosphate phosphodiesterase gamma-1 (Homo sapiens) (UniProt P19174); assay: blockers of human PLCG1 activity – biochemical, fluorescence, purified enzyme, primary screen (AID 720700); details: purified PLC-gamma1, fluorogenic substrate, at 12.2 µM, hits give high values
Sequence (P19174 whole entry, looked up): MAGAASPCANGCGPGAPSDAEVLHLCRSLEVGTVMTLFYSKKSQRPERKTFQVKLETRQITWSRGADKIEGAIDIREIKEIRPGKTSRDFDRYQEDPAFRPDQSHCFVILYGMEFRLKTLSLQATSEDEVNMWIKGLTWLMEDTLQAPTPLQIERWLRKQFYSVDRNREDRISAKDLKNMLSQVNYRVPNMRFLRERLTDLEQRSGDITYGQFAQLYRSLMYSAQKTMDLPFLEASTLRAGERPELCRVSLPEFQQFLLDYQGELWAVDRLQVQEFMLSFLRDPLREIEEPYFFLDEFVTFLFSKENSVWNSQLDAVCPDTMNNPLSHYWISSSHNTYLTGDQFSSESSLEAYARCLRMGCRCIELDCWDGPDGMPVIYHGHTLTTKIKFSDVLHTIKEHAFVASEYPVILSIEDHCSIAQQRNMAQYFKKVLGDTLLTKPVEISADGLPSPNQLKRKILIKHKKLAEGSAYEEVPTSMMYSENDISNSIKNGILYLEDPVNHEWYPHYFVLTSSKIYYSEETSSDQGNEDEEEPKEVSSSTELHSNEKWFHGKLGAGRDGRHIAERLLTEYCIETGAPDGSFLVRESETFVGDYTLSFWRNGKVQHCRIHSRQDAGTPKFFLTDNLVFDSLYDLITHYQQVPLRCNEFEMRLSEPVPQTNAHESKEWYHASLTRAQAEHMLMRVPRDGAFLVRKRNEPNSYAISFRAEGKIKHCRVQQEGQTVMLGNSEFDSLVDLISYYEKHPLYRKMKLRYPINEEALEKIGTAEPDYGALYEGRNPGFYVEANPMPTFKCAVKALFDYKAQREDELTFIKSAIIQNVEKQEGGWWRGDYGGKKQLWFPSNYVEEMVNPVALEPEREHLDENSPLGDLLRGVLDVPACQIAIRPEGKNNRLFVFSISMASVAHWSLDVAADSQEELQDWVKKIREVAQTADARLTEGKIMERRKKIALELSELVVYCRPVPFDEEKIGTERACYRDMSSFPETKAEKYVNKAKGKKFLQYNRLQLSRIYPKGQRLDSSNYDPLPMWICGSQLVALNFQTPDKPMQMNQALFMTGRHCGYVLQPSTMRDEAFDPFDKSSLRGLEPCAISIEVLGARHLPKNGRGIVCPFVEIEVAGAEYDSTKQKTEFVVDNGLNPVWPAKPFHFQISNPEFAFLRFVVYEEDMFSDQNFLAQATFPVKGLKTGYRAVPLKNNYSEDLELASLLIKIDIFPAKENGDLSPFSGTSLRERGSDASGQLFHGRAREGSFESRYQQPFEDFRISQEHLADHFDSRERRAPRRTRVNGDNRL

| Structure (SMILES) | inhibition |
| --- | --- |
| O=CN1CCN(C(=O)c2ccc3c(c2)OCO3)CC1 | 0.54% (inactive) |
| C=CCN1[C@H](CC(C)C)COc2cccc(N3CCCC3)c2S1(=O)=O | -4.7% (inactive) |
| Cc1cc(NS(=O)(=O)c2ccc(NC(=O)CSc3nnc(SCc4ccc(F)cc4)s3)cc2)nc(C)n1 | 6.25% (inactive) |
| O=C(CCl)NC1CCCCN(Cc2cccc(C(F)(F)F)c2)C1=O (configuration not stated) | -1.65% (inactive) |
| CSc1nccc(NC(=O)c2ccc(C(C)(C)C)cc2)n1 | 7.02% (inactive) |
| N#Cc1cccc(NC(=O)c2cc(C3CCCCN3C(=O)CCc3ccccc3)on2)c1 (configuration not stated) | 5.27% (inactive) |
| COc1ccc(-c2ccc(CN3C(CC(C)C)C(=O)N(Cc4cn(CC5CCCCC5)nn4)CCS3(=O)=O)cc2)cc1 (configuration not stated) | 13.6% (active) |
| O=C(Cn1nnc2ccccc2c1=O)NCc1ccc(Cl)cc1 | 6.08% (inactive) |
| O=S(=O)(c1ccc(F)cc1)N1CCN(C(=S)NC2CCCC2)CC1 | 10.9% (active) |
| Cc1cccc(C(=O)Nc2c(-c3ccc(F)cc3)nc3ncccn23)c1 | -270% (inactive) |
| COc1ccccc1C(=O)NC1CCCCN(C(C)C)C1=O (configuration not stated) | 2.47% (inactive) |
| COc1ccc(NC(=O)N2CCCC2C(=O)NCc2ccccc2Cl)cc1 (configuration not stated) | -0.63% (inactive) |
| O=C(Nc1cccc([N+](=O)[O-])c1)Nn1cnnc1 | 10.4% (active) |
| CCCCNC(=O)C[C@H]1C(=O)N(Cc2ccc(OC)cc2)C2=CCCC[C@@]21C(=O)OCC | 4.39% (inactive) |
| COCCCN(C(=S)Nc1c(C)cc(C)cc1C)C(C)c1ccncc1 (configuration not stated) | 12.6% (active) |
| O=S1(=O)c2c(cccc2N2CCSCC2)Oc2ccccc2CN1Cc1cn(Cc2ccc(F)cc2)nn1 | -5.24% (inactive) |
| C=CC[C@@H](CC(=O)N[C@@H](CO)Cc1ccccc1)C(=O)NCCOC(=O)[C@@H](CC=C)CC(=O)OC(C)(C)C | 5.69% (inactive) |
| CCOC(=O)N1CCC(NC(=O)Cc2cn(C)c3ccccc23)CC1 | 2.53% (inactive) |
| CN1C(=O)c2cc(NS(C)(=O)=O)ccc2OC[C@@H]2O[C@@H](CC(=O)NCc3ccc(-c4ccccc4)cc3)CC[C@H]21 | -2.2% (inactive) |
| COc1ccc(NC(=O)CC2C(=O)NC3CCCCC3N2C(=O)c2ccc(F)cc2)cc1 (configuration not stated) | 0.91% (inactive) |
| COC(=O)[C@H](C(C)C)N(CCc1cn(Cc2ccccc2)nn1)S(=O)(=O)c1ccc(F)cc1Br | 1.89% (inactive) |
| COc1ccc(-n2c(SCC(=O)Nc3ccccc3-c3ccccc3)nnc2-c2cccnc2)cc1 | -0.54% (inactive) |
